Bioassay records from PubChem.
Rows were chosen to be rich in hits. Some 9.6% of all compounds tested hit in one or more screens of this group.
Insulin prom up: MIN6 insulin promoter up-regulation | MIN6 insulin promoter-GFP reporter, high-content imaging; active compounds read high | z-score at 5 µM | 190,000 compounds, 0.3% hits | AID 1625;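 active = z-score above 3 at 5 µM with at least 500 cells counted in the well; inconclusive = wells under 500 cells, flagged as cytotoxic or low count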
L major viab: Leishmania major promastigote growth inhibition; inhibition, % at 10 µM; Leishmania major promastigotes, resazurin fluorescence viability; 200,000 compounds, 9% hits; AID 1063; in the data active = inhibition above about 50%;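 note: promastigotes grown with compound for 44 hours at 28 °C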
HCT116 PTEN-null: growth suppressors of cells with PTEN tumor suppressor deletion | HCT116 PTEN-null viability, CellTiter-Glo, 60 h; active compounds read low | viability, % at 10 µM | 140,000 compounds, 1.2% hits | AID 827;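 active = viability at or below a set limit, 4 SD under the median of all tested compounds, cut at about 3.7% in these data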;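 note: PTEN knockout HCT116 line with beta catenin targeted HCT116 as companion control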
Autophagy HCS: modulators of autophagy; MEF GFP-LC3 puncta imaging; test concentration mostly 10 µM; calls only at 10 µM (by protocol); 190,000 compounds, 0.98% hits; AID 463193;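 active = percentage of spot-positive cells more than 3 SD above its plate mean, without a fluorescence outlier flag or 80% toxicity; inconclusive = no clear call, values can overlap the other calls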
INS promoter inh: TRM-6 insulin promoter activity inhibition. inhibition, % at 2 µM. 130,000 compounds, 0.9% hits. TRM-6 cells (human fetal islet line), insulin promoter-eGFP reporter, imaging; reporter expression induced with tamoxifen;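 active = inhibition above the mean plus 3 SD, with well images judged a real hit on visual review, cut at about 60% in these data, passing the limit was not always enough; inconclusive = inhibition over the cutoff but images rejected on review; inactive = inhibition not above the cutoff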
bCat KO growth: beta-catenin-lacking colon tumor cell growth suppression; HCT116 beta-catenin knockout viability, CellTiter-Glo, 60 h; active compounds read low; viability, % at 10 µM; 140,000 compounds, 1.5% hits; AID 818;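 active = viability at or under a set limit, the compound median less 4 SD, cut at about 6% in these data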
Each line names hits and unclear results; the compound was inactive in the other large screens.

Cc1onc(-c2c(Cl)cccc2Cl)c1C(=O)Nc1c(C)n(C)n(-c2ccccc2)c1=O	none
CSc1ccc(/C=C/C(=O)c2ccc(NC(=O)C(C)C)cc2)cc1	L major viab 100 (no result: INS promoter inh)
Cc1cc(C)n(-c2ccc(C(=O)Nc3ccc(C)c(S(=O)(=O)N(C)C)c3)cc2)n1	L major viab 53.2
Cc1c(C(C)(C)C)c(C=S)n2ccccc12	L major viab 62.7
COc1ccc(N2CCc3c(C)nc4c(OC)cc(OC)cc4c32)cc1	L major viab 100 (no result: Insulin prom up, HCT116 PTEN-null, bCat KO growth)
CCC(C)NCCOCCSc1ccc(Cl)cc1 (centres undefined)	L major viab 97
COc1ccc(-n2cc3c(-c4cccc(Br)c4)nnc(C)c3n2)cc1	L major viab 58.6, Autophagy HCS active
Cn1c(=O)c2c(nc(CN3CCN(C(=O)c4ccco4)CC3)n2Cc2ccccc2F)n(C)c1=O	none (no result: INS promoter inh)
Cc1ccc(C(=O)OCC2OC3OC(C)(C)OC3C2O)cc1 (centres undefined)	none
CCCCCC(O)(CCN1CCCCC1)c1ccc(OCC)cc1 (centres undefined)	none (no result: Insulin prom up, HCT116 PTEN-null, bCat KO growth)
COc1ccc(NC(=O)C2CCN(S(=O)(=O)c3c(C)noc3C)CC2)cc1Cl	none
CC1CCN(C(=O)c2cc3ccccc3c(=O)o2)CC1	none
CCC(=O)Nc1cccc(NC(=O)c2ccccc2Br)c1	none (no result: INS promoter inh)
O=c1ccc(Oc2nc(N3CCOCC3)nc(N3CCOCC3)n2)n[nH]1	none
CCN(CC)S(=O)(=O)c1ccc(C)c(NC(=O)Cn2c(=O)cnc3ccccc32)c1	none
CCN(CC)S(=O)(=O)c1cc(C(=O)Nc2cc(Cl)ccc2N2CCN(C)CC2)ccc1Cl	L major viab 100, HCT116 PTEN-null 0.5, bCat KO growth 0.6 (no result: Insulin prom up)
Cc1ccc(C(=O)N/N=C/c2ccc3c(c2)OCO3)o1	none
CN(C)CCNC(=O)/C(=C/c1ccc(-c2ccc(Cl)cc2Cl)o1)NC(=O)c1ccccc1	L major viab 100, HCT116 PTEN-null 1.5, bCat KO growth 1.9
COc1ccc(OC)c(/C=N/NC(=O)c2cc3c(OC)cccc3[nH]2)c1	none (no result: L major viab, HCT116 PTEN-null, Autophagy HCS, INS promoter inh, bCat KO growth)
CCOC(=O)c1c(-c2ccc(-c3ccccc3)cc2)csc1NC(=O)CCN1CCOCC1	L major viab 98 (no result: INS promoter inh)
C=CCNC(=S)Nc1cc(S(=O)(=O)N2CCOCC2)ccc1-n1cncn1	none
CCN1C(=O)S/C(=C/c2c(OCc3ccc(C(=O)O)cc3)ccc3ccccc23)C1=O	none
COC(=O)c1ccc(C(=O)OC)c(NC(=O)CSc2nnc(-c3ccccc3Cl)o2)c1	none (no result: Insulin prom up, HCT116 PTEN-null, bCat KO growth)
CC(=O)c1cc(C#N)c(NCCCN(C)C)nc1C	none (no result: HCT116 PTEN-null, INS promoter inh, bCat KO growth)
CCNC(=S)N1CCn2cccc2C1c1ccc(F)cc1 (centres undefined)	none (no result: HCT116 PTEN-null, bCat KO growth)
CC1=CCC2C(=O)N(CCc3c[nH]c4ccccc34)C(=O)C2C1 (centres undefined)	L major viab 98 (no result: Insulin prom up)
Cc1cccc2sc(NNC(=O)C3COc4ccccc4O3)nc12 (centres undefined)	HCT116 PTEN-null 0.5, bCat KO growth 1.2
C=CCN1C(=O)C(CC(=O)Nc2ccc(OCCC)cc2)N(CCCN2CCN(Cc3ccccc3)CC2)C1=S (centres undefined)	L major viab 100 (no result: HCT116 PTEN-null, bCat KO growth)
O=C(NC(=S)NCc1ccccc1)C1CC1	none (no result: HCT116 PTEN-null, INS promoter inh, bCat KO growth)
Cc1ccc(N=N/C(=C\O)C(=O)c2ccncc2)cc1	none
O=C(Nc1ccc2c(c1)C(=O)N(c1ccccc1)C2=O)c1cccs1	none (no result: HCT116 PTEN-null, INS promoter inh, bCat KO growth)
CSc1nnc2n(-c3ccccc3)c(=O)c3c4c(sc3n12)CCC4	none (no result: Insulin prom up, INS promoter inh)
COc1ccc(C(=O)NCC(c2cccnc2)N2CCN(c3ccc(F)cc3)CC2)cc1OC (centres undefined)	L major viab 97 (no result: Autophagy HCS, INS promoter inh)
Cc1cccc(C)c1NC(=O)CN(C)C(=O)/C=C/c1cccs1	L major viab 52
O=C(COC(=O)c1n[nH]c2ccccc12)Nc1ccc(Cl)cc1[N+](=O)[O-]	none (no result: HCT116 PTEN-null, INS promoter inh, bCat KO growth)
COc1ccc(C(=O)c2ccc(N(C)C)cc2)c2ccccc12	Autophagy HCS active (no result: Insulin prom up)
Cc1ccc(CSCC(=O)Nc2c(C)n(C)n(-c3ccccc3)c2=O)cc1	L major viab 61
CCCCNCC#CCOc1cc(C)ccc1C(C)C	L major viab 95 (no result: HCT116 PTEN-null, INS promoter inh, bCat KO growth)
Cc1nc2c(sc3nc4c(cc32)COC(C)(C)C4)c(=O)o1	none (no result: INS promoter inh)
Cc1ccc(S(=O)(=O)C2(C(=O)N3CCN(C4CCCCC4)CC3)CC2)cc1	L major viab 75.9 (no result: Insulin prom up)
